Molecules are shown by their SMILES. Potency and affinity values are given separately. Activity calls are given as the source filed them. How the calls were made is not given here.

The experiment in a line: viability loss in HEK293 cells – cell-based, plate reader, cherry-picked samples, cytotoxicity control, dose response (AID 743446). The note with it: hits give low values; at 26 µM unless noted.
Turning to `COc1ccc(CC(=O)Nc2cccc(-c3nnc(-c4cccc(C)c4)o3)c2)cc1OC`, the max activity was -27% (inactive). Next, `O=C(c1cc(-c2ccc(Cl)cc2Cl)on1)N1CCOCC1`: 14.9% [at 0.05 µM] (inactive); `COc1ccc2[nH]c3c(c2c1)CCN1C(=O)N([C@@H](C)C(=O)NCc2ccc(C)cc2)C(=O)[C@]31C`: -9.06% [at 6 µM] (inactive). Next, `Cc1cc(C(=O)CN2C(=O)c3ccccc3S2(=O)=O)c(C)n1C(C)C`: -20.6% [at 3 µM] (inactive). Next, `O=C(C[C@H]1CC[C@H](NS(=O)(=O)c2cccc(F)c2)[C@@H](CO)O1)N1CCCCC1`: 20.1% [at 0.05 µM] (inactive); `Cc1ccc2nc(CSc3nc(C)ccc3C#N)[nH]c2c1`: -29.6% [at 1.6 µM] (inactive); `O=C(O)c1ccc(N/N=C/c2ccc(OC(=O)c3cccc(Cl)c3)cc2)cc1`: -7.42% [at 3 µM] (inactive). As to `COCCOc1cc(NCc2ccccc2)c2ncn(C(C)C)c2c1`, the max activity was -9.83% [at 0.1 µM] (inactive). As for `O=C(NCCc1ccccc1)c1ccc2nccnc2c1`, the max activity was 9% (inactive).

In the case of `C[C@H]1CN([C@@H](C)CO)C(=O)c2cccc(NC(=O)NC3CCCCC3)c2O[C@@H]1CN(C)Cc1ccc(C(F)(F)F)cc1`, the max activity was 27.3% [at 12 µM] (inactive). In the case of `CC(C)(C)NC(=O)c1cccc(NC(=O)c2ccc3c(c2)C(=O)N(C(C)(C)C)C3=O)c1`, the max activity was 27.3% [at 0.195 µM] (inactive). The figure for `CN(C)c1cccc(C(=O)Nc2nc3ccccc3[nH]2)c1` is 39.2% [at 12 µM] (inactive). Consider `Cn1nnnc1SCC(=O)N1CCN(C(=O)c2ccco2)CC1`, for which the max activity is -12.8% [at 0.05 µM] (inactive). Next, `COc1ccc2sc(NC(=O)c3ccco3)nc2c1`: 18.6% [at 0.05 µM] (inactive); `COc1ccc(OCC(=O)Nc2nccs2)cc1`: 15.2% [at 1.6 µM] (inactive). Next, `C[C@H](CO)N1C[C@H](C)[C@H](CN(C)Cc2ccccc2)Oc2c(NS(=O)(=O)c3cn(C)cn3)cccc2C1=O`: 13% [at 1.6 µM] (inactive); `C[C@H](CO)N1C[C@H](C)[C@H](CN(C)C(=O)Nc2ccccc2)OCCCC[C@H](C)Oc2ccc(NC(=O)C3CCCCC3)cc2C1=O`: 9.5% [at 3 µM] (inactive).

Regarding `COCCCNc1ccn2nc(-c3ccccc3)cc2n1`, the max activity was 42.6% [at 12 µM] (inactive). Turning to `C[C@H](CO)N1C[C@H](C)[C@H](CN(C)C(=O)Nc2cccc3ccccc23)OCCCC[C@H](C)Oc2ccc(NC(=O)CCC(F)(F)F)cc2C1=O`, the max activity was 78.9% (inactive). The figure for `COCC(=O)N[C@@H]1CC[C@@H](CC(=O)NCc2ccccc2OC)O[C@@H]1CO` is -9.61% [at 0.05 µM] (inactive); for `CC(C)N(C(=O)Nc1ccc2nsnc2c1)C(C)C` it is 12.5% (inactive).

In the case of `COCCn1c(C)cc(C(=O)CSc2nnc3ccccn23)c1C`, the max activity is -15% [at 6 µM] (inactive). Next, `C[C@H](CO)N1C[C@H](C)[C@H](CN(C)C(=O)Nc2ccc(F)cc2)OCCCC[C@H](C)Oc2ccc(NC(=O)NC3CCCCC3)cc2C1=O`: 38.8% [at 12 µM] (inactive). The figure for `CCCOc1ccc(F)cc1-c1cc(C(=O)Nc2cc(OC)c(OC)c(OC)c2)[nH]n1` is 9.95% [at 3 µM] (inactive); for `Cc1ccc2nc(-c3ccc(Br)cc3)cn2c1` it is 0% [setting not given] (inactive); for `Cc1ccc(-c2csc(Nc3ccccn3)n2)cc1` it is -11.1% (inactive). The figure for `O=C(O)c1ccc(Nc2nc3c(s2)CCCC3)cc1` is 49.8% [at 12 µM] (inactive). As for `O=C(C[C@H]1C=C[C@@H](NC(=O)C2CCC2)[C@H](CO)O1)NCCCN1CCOCC1`, the max activity was -15.9% [at 1.6 µM] (inactive).

For `O=C(NCc1ccco1)c1cc(NS(=O)(=O)c2cccc([N+](=O)[O-])c2)ccc1O`, the max activity is 40.6% [at 0.38 µM] (inactive). Next, `O=C(CCCc1ccccc1)Nc1cccc(C(=O)O)c1`: 48.9% (inactive); `OC[C@H]1[C@@H](c2ccc(-c3ccc(F)cc3)cc2)[C@@H]2CN(Cc3ccccn3)CCCCN12`: -12.3% (inactive); `CN1CCN(c2ccc(NC(=O)c3sc4ccccc4c3Cl)cc2)CC1`: 17.1% [at 0.1 µM] (inactive).

With `Cc1ccc(-n2nnc(-c3nccn3C)n2)cc1`, the max activity was -39% (inactive). Next, `CCC(=O)Nc1cc2nn(-c3ccc(OC)cc3)nc2cc1C`: 0% [setting not given] (inactive); `COc1ccc(C(=O)Nc2nnc(SCC(=O)NCc3ccco3)s2)c(OC)c1`: 15% (inactive); `Cc1ccc(S(=O)(=O)N2[C@@H](CO)CO[C@H]2CC(=O)OCc2ccccc2)cc1`: 42.9% [at 12 µM] (inactive). For the compound `CC(C)c1ccc(NC(=O)N2CCN(S(=O)(=O)c3ccccc3)CC2)cc1`, the max activity was 17.9% [at 0.38 µM] (inactive).

For `COc1cccc(C(=O)Nc2ccc3c(c2)OC[C@@H](C)N(CC2CC2)C[C@H](C)[C@H](OC)CN(C)C3=O)c1`, the max activity was 13% [at 0.05 µM] (inactive). The figure for `C[C@@H]1CN([C@H](C)CO)C(=O)c2c(c3ccccc3n2C)-c2ccccc2CO[C@H]1CN(C)S(=O)(=O)c1cn(C)cn1` is 11.7% [at 12 µM] (inactive).

The record behind these values is PubChem BioAssay AID743446 (Broad Institute, 2014).
